The source of these data is PubChem BioAssay (NCATS).

Values joined by “and” are separate entries in the source; they are usually repeats but may differ in a detail not shown here. Equal values may be shown once. A number with no mark means an inactive call. Calls follow the shape of the dose curve; as a rule, active = well fitted activation curve with a large enough effect; inconclusive = small, poorly fitted or top-dose-only effect; inactive = no such curve, though single readings can be large or run the other way.

Sequence of Cytochrome P450 3A4 (Homo sapiens) (P08684 whole entry, looked up): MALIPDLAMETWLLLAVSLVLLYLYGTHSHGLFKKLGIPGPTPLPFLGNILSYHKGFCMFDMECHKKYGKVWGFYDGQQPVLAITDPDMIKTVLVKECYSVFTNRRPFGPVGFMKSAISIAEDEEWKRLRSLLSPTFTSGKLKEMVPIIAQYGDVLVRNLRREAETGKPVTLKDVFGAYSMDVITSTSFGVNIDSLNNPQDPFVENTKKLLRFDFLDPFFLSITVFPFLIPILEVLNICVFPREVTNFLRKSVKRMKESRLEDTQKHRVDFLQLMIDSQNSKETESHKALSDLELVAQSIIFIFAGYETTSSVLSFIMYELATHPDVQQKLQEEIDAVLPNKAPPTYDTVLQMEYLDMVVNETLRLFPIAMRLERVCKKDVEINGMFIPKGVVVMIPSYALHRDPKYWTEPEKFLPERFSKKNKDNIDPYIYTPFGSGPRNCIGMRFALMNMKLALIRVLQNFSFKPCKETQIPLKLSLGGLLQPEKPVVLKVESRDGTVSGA

The assay has as its target Cytochrome P450 3A4 (Homo sapiens) (UniProt P08684). Put plainly: qHTS Assay for Activators of Cytochrome P450 3A4 (AID 885). Also: nearly all actives have a fitted effect of over 65% in size. Particulars: recombinant CYP3A4, Luciferin-PPXE luminescence, 60 min; series mostly up to 57.1 µM; activity change, positive = activation: at the top concentration. The method in brief: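 Signal was normalized against complete inhibition by 57 uM ketoconazole. The reaction used 20nM CYP3A4 with 25uM Luciferin-PPXE, 10-min compound preincubation and a 60-min NADPH-supported step at RT.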
(In general: Quantitative high-throughput screening tests each substance at several concentrations.)
For `CCc1cc2c(nc1CC)CCN(CC/C(C)=N/OC[C@@H](O)[C@@H]1O[C@@H]3OC(C)(C)O[C@@H]3[C@H]1O)C2`, the activity change, positive = activation is -30.5% [at 11.4 µM].

For `CO[C@H]1COC(=O)C/C=C\[C@H](C)COC(=O)[C@@H](OCc2ccccc2)/C=C\[C@@H]1C`, the activity change, positive = activation was -41.2% [at 11.4 µM].

In the case of `CC(C)=CCC/C(C)=C/CO/N=C1/[C@H]2O[C@@H]2[C@@H](O)[C@H]2[C@H]1CCn1c(=O)n(Cc3cc4c(cc3Cl)OCO4)c(=O)n12`, the activity change, positive = activation is -56.5% [at 11.4 µM].

Take `COc1ccc(OC)c(-c2ccccc2/C=N/NS(=O)(=O)c2ccc(C)cc2)c1`: the activity change, positive = activation was -59.9% [at 11.4 µM].

For `COC(=O)C(/C=C/C(C)Cc1cc(Br)cc(OCc2ccccc2)c1OC)OCc1ccccc1` (stereo not given), the activity change, positive = activation is -50.4% [at 11.4 µM].

Take `C[C@@H]1O[C@H]2C3=C(C(=O)[C@H]4O[C@@H]4[C@H]3O)[C@@H]1[C@@H]1[C@@H](C)OC=C3[C@H](O)[C@H]4O[C@@H]4/C(=N\OCc4ccccc4)[C@]312`: the activity change, positive = activation was -31.8% [at 11.4 µM].

Take `CC(C)CO/N=C1/C[C@@H](O)[C@@H](O)[C@@H]2[C@@H]3C(=O)N(Cc4ccc5c(c4)OCO5)C(=O)[C@H]3CC[C@H]12`: the activity change, positive = activation was -96.6% [at 11.4 µM].

Regarding `O=C1[C@@H]2[C@H]3[C@H](O)[C@H](O)C/C(=N/OC[C@@H](O)COCc4ccco4)[C@@H]3CC[C@H]2C(=O)N1c1ccc(F)cc1F`, the activity change, positive = activation was -48.8% [at 11.4 µM].

As for `CC1Cc2c(-c3ccccc3)nc3c(c2CO1)CN(CCOc1ccccc1)CC3` (stereo not given), the activity change, positive = activation is -39% [at 11.4 µM].

As to `CC1CCC2C(=O)OC(CN3C(=O)c4ccccc4C3=O)CN2C1c1ccc(Br)cc1` (stereo not given), the activity change, positive = activation is -55.7% [at 11.4 µM].

Consider `CCN1C(=O)[C@H]2[C@H]3[C@H](O)[C@H](O)C/C(=N/O[C@@H](C)c4cn([C@H](CO)Cc5ccccc5)nn4)[C@@H]3CC[C@@H]2C1=O`, for which the activity change, positive = activation was -35.2% [at 11.4 µM] and -33% [at 11.4 µM].

For `COc1ccc(COC(=O)N/N=C2/C[C@@H](O)[C@@H](O)[C@@H]3[C@@H]4C(=O)N(c5cccc(Oc6ccccc6)c5)C(=O)[C@H]4CC[C@@H]23)cc1`, the activity change, positive = activation is -30.5% [at 11.4 µM].

With `COC(=O)NC(/C=C/c1ccccc1)[C@]1(C(C)=O)CCCC1=O` (stereo not given in full), the activity change, positive = activation is -41.6% [at 11.4 µM].

`C#CCCCO/N=C1/C[C@@H](O)[C@@H](O)[C@@H]2[C@@H]3C(=O)N(C4CCCCC4)C(=O)[C@H]3CC[C@H]12`: the activity change, positive = activation is -57% [at 11.4 µM].

As for `CCCCCC(=O)O[C@@]1(C(C)=O)CCC2C3CCC4=CC(=O)CC[C@@]4(C)C3CC[C@]21C` (stereo not given in full), the “activity change, positive = activation” value is -70.2%.

For the molecule `CC/C=C\CC[C@H](OC(=O)c1ccc(Br)cc1)C1=CCCCC1=O`, the activity change, positive = activation is -40.7% [at 11.4 µM].

Consider `C[C@@H]1/C=C\CC(=O)OC[C@H](C)C(=O)N[C@@H](Cc2ccccc2)C(=O)OC1`, for which the activity change, positive = activation is -37.2% [at 11.4 µM].

On to `COC1(C#CC2C=CC(OC(C)=O)C(COC(C)=O)O2)CCCCC1` (stereo not given), for which the activity change, positive = activation was -43% [at 11.4 µM].

In the case of `CC(=O)OC[C@@H]1O[C@H](C/C=N\OCC[C@H]2C=C[C@H](OC(C)=O)[C@@H](COC(C)=O)O2)C=C[C@@H]1OC(C)=O`, the activity change, positive = activation is -31% [at 11.4 µM].

With `CCCNC(=O)OC[C@@H]1O[C@H](CCON=C(C)C)C=C[C@@H]1Oc1ccc(OC)cc1`, the activity change, positive = activation is -58.2% [at 11.4 µM].

For `CC1CCC2C(=O)OC(CO)CN2C1c1ccc(Br)cc1` (stereo not given), the activity change, positive = activation is -46.2% [at 11.4 µM].

With `CC1(C)CC[C@]2(C(=O)O)C(O)C[C@@]3(C)C(=CCC4[C@@]5(C)CCC(O)C(C)(C)C5CC[C@@]43C)C2C1` (stereo not given in full), the “activity change, positive = activation” value is -54.8%.

As to `O=C1[C@@H]2[C@H]3[C@H](O)[C@H](O)C/C(=N/OC[C@@H](O)COCc4ccco4)[C@H]3CC[C@H]2C(=O)N1c1ccc(F)cc1F`, the activity change, positive = activation is -44.4% [at 11.4 µM].

On to `C/C(CCN1CCc2nc(-c3ccccc3)c(-c3ccccc3)cc2C1)=N\O[C@@H](C)c1cc(-c2c(C)cc(C)cc2C)no1`, for which the activity change, positive = activation is -63.5% [at 11.4 µM].

As for `C/C(CCC(=O)OC[C@@H]1O[C@H](C#Cc2ccccc2)C=C[C@@H]1Oc1ccc(C)cc1)=N/OC[C@@H](C)[C@H](OCc1ccccc1)C(C)C`, the activity change, positive = activation was -45.8% [at 11.4 µM].
